How the values were obtained:
[1] = tested on: Falciformispora senegalensis CBS197.79; assay: growth relative to untreated control; higher = less inhibition, active = 20 or less
How it was run: (§1)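 In 96-well plates, suspended hyphal fragments of M. mycetomatis MM55 or F. senegalensis CBS197.79 were exposed to compound at 100 or 25 µM for 7 days at 37 °C. The suspension medium was colourless RPMI 1640 with L-glutamine and MOPS, adjusted to 68–72% transmission at 660 nm. Viability was measured with MTS (2 h, 490 nm) or resazurin (600 nm). Growth means metabolic activity compared with the untreated growth control after blank correction of both with medium plus dye.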

[2] = tested on: Madurella mycetomatis MM55; assay: as above
How it was run: as §1

Measured: growth

O=c1[nH]ccc2nc(N[C@@H]3CCNC3)nc(Nc3ccc4c(c3)S(=O)(=O)CC4)c12
inactive: [1]; 25 µM 90.7% | [1]; 100 µM 113% | [2]; 25 µM 62.9% | [2]; 100 µM 104%

COc1ccc(CCNc2nccc(-c3cc(Cl)cc(C(F)(F)F)c3)n2)cc1
inactive: [1]; 25 µM 87.1% | [1]; 100 µM 94.6% | [2]; 25 µM 110% | [2]; 100 µM 116%

CCCOc1ccc(C(F)(F)F)cc1NC(=O)c1nc2nccc(C)n2n1
inactive: [1]; 25 µM 91.7% | [1]; 100 µM 90% | [2]; 25 µM 62% | [2]; 100 µM 84.4%

O=C(c1ccc(Nc2nccc(-c3cc(Cl)cc(C(F)(F)F)c3)n2)cc1)N1CC(O)C1
inactive: [1]; 25 µM 88.9% | [1]; 100 µM 93.2% | [2]; 25 µM 110% | [2]; 100 µM 85.6%

CCC(C)n1ncn(-c2ccc(N3CCN(c4ccc(OCC5COC(Cn6cncn6)(c6ccc(Cl)cc6Cl)O5)cc4)CC3)cc2)c1=O (stereo unspecified)
active: [2]; 25 µM 5.47% | [2]; 100 µM 4.46%
inactive: [1]; 25 µM 37.2% | [1]; 100 µM 81.1%

Cc1nc2ccccc2n1Cc1ccc(Cl)cc1
inactive: [1]; 25 µM 106% | [1]; 100 µM 76.5% | [2]; 25 µM 76.5%
active: [2]; 100 µM 5.04%

C[C@H](NC(=O)c1cc2cccc(F)c2[nH]1)c1ccccc1
inactive: [1]; 25 µM 100% | [1]; 100 µM 90.3% | [2]; 25 µM 26.9%
active: [2]; 100 µM 6.74%

Cc1ncc([N+](=O)[O-])n1CC(C)O (stereo unspecified)
inactive: [1]; 25 µM 93.4% | [1]; 100 µM 100% | [2]; 25 µM 120% | [2]; 100 µM 128%

COc1cccc(OC2CCN(C(=O)c3cc(C(C)(C)C)nn3Cc3ccccc3)CC2)c1
inactive: [1]; 25 µM 82.9% | [1]; 100 µM 93.8% | [2]; 25 µM 87.4% | [2]; 100 µM 118%

— the supplement of paper PMC11172423
